Screening data deposited in PubChem BioAssay by The Scripps Research Institute Molecular Screening Center.
An excerpt weighted towards active compounds, which were near 4.1% of everything screened.
hgDAF12 agonist: hgDAF-12 agonism, primary luciferase screen; HEK293 GAL4-hgDAF12 UAS-luciferase reporter, agonist luminescence; normalized to butyrate control; activation, % at 6.8 µM; hit rate 1.8% among 370,000;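 active means activation above a cutoff set at the mean of all screened compounds plus 3 SD, cut at about 10% in these data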;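 further: 0% = DMSO wells and 100% = sodium butyrate wells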
hcDAF-12 act: activates DAF-12 receptor from parasite H. contortus; HEK293 hcDAF-12 lit1-tk-luc reporter, luminescence; 0% DMSO, 100% Δ7-dafachronic acid; activation, % at 6.8 µM; hit rate 1.4% among 370,000; AID 652067;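 active means activation above the mean of all tested compounds plus 3 SD, cut at about 5.5% in these data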;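 further: 100% = response to 3 µM Δ7-dafachronic acid high control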
ssDAF12 agonist: activators of S. stercoralis DAF-12 nuclear receptor; activation, % at 6.8 µM; HEK293 ssDAF-12/GRIP1 lit1-tk-luc reporter, luminescence; % of 3 µM dafachronic acid response; AID 652126; hit rate 1% among 370,000;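 active means activation above the mean over all tested compounds plus 3 SD, cut at about 0.9% in these data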;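 further: 0% = DMSO-only wells and 100% = 3 µM delta7-dafachronic acid wells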
DAX1 inh-1: NR0B1 (DAX1) inhibition; HEK293 Gal4-DAX1 luciferase reporter, luminescence; inhibition, % at 6.75 µM; P51843; AID 504766; hit rate 0.99% among 340,000;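 active means inhibition above the mean over all tested compounds plus 3 SD, cut at about 4.2% in these data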;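 further: 0% = DAX1-transfected cells with DMSO and 100% = empty-vector control cells with DMSO; inhibition shows as a rise in luminescence from relieved DAX1 repression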
Target sequence (P51843 207-470 limits assumed): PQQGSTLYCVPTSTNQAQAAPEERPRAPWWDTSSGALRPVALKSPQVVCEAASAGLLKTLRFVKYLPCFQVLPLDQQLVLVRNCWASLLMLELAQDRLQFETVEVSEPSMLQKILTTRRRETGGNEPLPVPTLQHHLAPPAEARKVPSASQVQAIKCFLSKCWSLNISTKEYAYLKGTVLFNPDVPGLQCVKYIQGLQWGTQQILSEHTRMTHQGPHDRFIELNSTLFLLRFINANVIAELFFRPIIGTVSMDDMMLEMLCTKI
DAX1 inh-2: inhibitors of DAX1 repression of SF-1 activated StAR promoter | HEK293T StAR-luciferase reporter, SF-1/DAX-1 repression relief | inhibition, % at 6.8 µM | hit rate 1.1% among 370,000 | AID 652010;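 active means inhibition above the mean over all tested compounds plus 3 SD, cut at about 3.6% in these data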;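 further: 0% = DAX-1 cells with DMSO and 100% = cells lacking DAX-1 with DMSO; higher inhibition means more luminescence from relief of DAX-1 repression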
LXR ag: activates human LXR-beta, counter-screen for hcDAF-12 agonists. 3,400 tested, under 10 active. activation, % at 6.8 µM. HEK293 Gal4-LXR tk-luc reporter, luminescence, 24 h; normalized: DMSO 0%, positive control 100%. AID 743027. shares compounds with hcDAF-12 act;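 active means mean percent activation of the reporter above a cutoff set as the average over tested compounds plus their standard deviation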
Target sequence (P55055 whole entry, looked up, the tested form may be a part): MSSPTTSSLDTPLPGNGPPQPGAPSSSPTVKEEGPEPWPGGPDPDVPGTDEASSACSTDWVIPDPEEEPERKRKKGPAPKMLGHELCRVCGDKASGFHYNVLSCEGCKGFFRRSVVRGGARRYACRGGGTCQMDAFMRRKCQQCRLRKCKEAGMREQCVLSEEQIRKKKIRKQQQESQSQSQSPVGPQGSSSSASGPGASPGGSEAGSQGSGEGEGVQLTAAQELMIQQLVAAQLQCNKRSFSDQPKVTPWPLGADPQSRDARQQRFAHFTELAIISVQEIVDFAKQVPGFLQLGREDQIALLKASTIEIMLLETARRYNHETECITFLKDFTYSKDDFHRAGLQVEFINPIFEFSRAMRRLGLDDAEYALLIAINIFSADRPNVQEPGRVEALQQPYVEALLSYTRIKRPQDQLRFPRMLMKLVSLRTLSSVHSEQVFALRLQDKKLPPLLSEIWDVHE
hcDAF12 ag: confirmation of H. contortus DAF-12 agonists. hit rate 61% among 3,400. HEK293 hcDAF-12 lit1-tk-luc reporter, luminescence; % of Δ7-dafachronic acid response. activation, % at 6.8 µM. shares compounds with hcDAF-12 act. AID 743032;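 active means mean activation across triplicate tests above the threshold derived from the earlier primary screen, cut at about 5.5% in these data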;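 further: 0% = DMSO only wells and 100% = 3 µM Δ7-dafachronic acid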
hgDAF12 conf: hgDAF-12 agonism, confirmation assay | shares compounds with hgDAF12 agonist | activation, % at 6.8 µM | hit rate 80% among 3,300 | HEK293 GAL4-hgDAF12 luciferase reporter, agonist mode; percent of butyrate response;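 active means mean activation over triplicate wells above the hit cutoff derived from the earlier primary screen, cut at about 11% in these data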;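 further: 0% = DMSO low control and 100% = 2 mM sodium butyrate high control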
LXRb DAF12 ctr: LXR-beta agonism as DAF-12 counter-screen. shares compounds with hgDAF12 agonist. HEK293 Gal4-LXR luciferase reporter, 24 h. activation, % at 6.8 µM. 3,300 tested, under 10 active. AID 743051;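 active means mean activation of the triplicate above a set limit carried over from the primary screen, none filed active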
Numbers without * were called inactive; · = no result given.

SMILES | hgDAF12 agonist | hcDAF-12 act | ssDAF12 agonist | DAX1 inh-1 | DAX1 inh-2 | LXR ag | hcDAF12 ag | hgDAF12 conf | LXRb DAF12 ctr
COc1ccc2cc(-c3ccccc3F)ncc2c1 | 16* | 11* | 1.1* | 2 | 3 | 2 | 11* | 24* | 2
COc1ccccc1C(C#N)N1N=C(C)CC1c1ccccc1 (configuration not stated) | -1 | -1 | -1 | 1 | 0 | · | · | · | ·
O=C(Nc1ccccc1)c1cc2ccccc2s1 | 22* | 10* | 1.1* | 3 | 4.2* | 2 | 11* | 20* | 1
CC1=CN2C(=N)/C(=C/c3ccco3)C(=O)N=C2S1 | 16* | 10* | 1.6* | 3 | 4.0* | 1 | 3 | 12* | 1
CCc1ccc2oc(-c3cccc(N)c3)nc2c1 | 16* | 16* | 3.3* | -1 | 4.3* | 2 | 14* | 24* | 1
COc1ccc(CCNC(=O)Cn2nc(-c3ccccc3)ccc2=O)cc1 | -3 | 1 | -1 | · | -1 | · | · | · | ·
CCC(=O)Nc1c(C(=O)Nc2ccc3c(c2)OCCO3)oc2ccccc12 | 9 | 4 | 0 | 0 | 3 | · | · | · | ·
CCN(CC)c1ccc(/C=C/C(=O)C2C(=O)C=C(C)OC2=O)cc1 (configuration not stated) | 19* | 7.7* | 0 | 0 | 2 | 0 | 4 | 8 | 0
Cc1cc2nc(-c3ccc[nH]c3=O)n(Cc3ccc(F)cc3)c2cc1C | 1 | 0 | -1 | 1 | 0 | · | · | · | ·
O=C(CSc1nc2scc(-c3ccccc3)c2c(=O)[nH]1)NC1CCCCC1 | -2 | -1 | -1 | · | 0 | · | · | · | ·
COc1ccc(-c2csc(Nc3ncccc3C)n2)cc1 | 17* | 7.5* | 1 | 3 | 2 | 1 | 5 | 17* | 1
Cc1nnc(NC(=O)c2ccc(N3CCCC3=O)cc2)s1 | 9 | 2 | 0 | 1 | 3 | · | · | · | ·
O=C(CCNC(=O)N1CC(=O)Nc2ccccc21)Nc1cccc(Cl)c1 | 7 | 4 | 0 | 2 | 2 | · | · | · | ·
COc1ccc(-c2nc3c4ccccc4ccn3c2Cc2cccc(F)c2)cc1OC | 16* | 6.7* | 1.0* | · | -1 | 1 | 7.4* | 14* | 0
O=C(Nc1ccc(Cl)cc1)[C@@H]1[C@@H]2C(=O)N(c3cccc(F)c3)C(=O)[C@@H]2[C@H]2C=CC=NN21 | 2 | 1 | -1 | -1 | 0 | · | · | · | ·
Cc1occc1C(=O)Nc1cccc2ccccc12 | 17* | 6.7* | 1.1* | 4 | 3.8* | 1 | 5.9* | 21* | 1
CC(CNC(=O)COC(=O)c1cccs1)c1ccccc1 (configuration not stated) | 1 | 0 | -1 | 1 | -2 | · | · | · | ·
Cc1cc(C)cc(N=C2NC(=O)/C(=C/c3cccs3)S2)c1 | -2 | -2 | -2 | 1 | -1 | · | · | · | ·
CC(=O)Nc1ccc2c(c1)C(=Nc1ccccc1)c1ccccc1-2 | 2 | -2 | -1 | 1 | -1 | · | · | · | ·
Fc1ccc(C2=CC(c3cccs3)n3nnnc3N2)cc1 (configuration not stated) | 4 | 3 | -1 | 3 | 0 | · | · | · | ·
N#C/C(=C/c1cccs1)c1nc2ccccc2[nH]1 | 18* | 6.8* | -1 | -1 | 0 | 1 | 8.4* | 14* | 1
NC(=O)c1ncn([C@@H]2O[C@H](C(=O)N[C@H](Cc3c[nH]c4ccccc34)C(=O)N3CCN(C(=O)N4CCOCC4)CC3)[C@@H](O)[C@H]2O)n1 | 0 | -1 | -1 | · | 0 | · | · | · | ·
Cc1ccc(C=NNc2ccc([N+](=O)[O-])cn2)cc1 | 18* | 7.4* | 0 | 4.8* | 2 | 1 | 3 | 13* | 1
O=C(c1cccs1)n1ccc2ccc(-c3ccc4ccn(C(=O)c5cccs5)c4c3)cc21 | 0 | 4 | 0 | · | 1 | · | · | · | ·
O=C(NN=C1CCCC1)c1cccs1 | 22* | 7.0* | 1 | 3 | 4.4* | 0 | 1 | 4 | 0
SMILES | hgDAF12 agonist | hcDAF-12 act | ssDAF12 agonist | DAX1 inh-1 | DAX1 inh-2 | LXR ag | hcDAF12 ag | hgDAF12 conf | LXRb DAF12 ctr
COc1cc2c(cc1OC)[C@](C)(c1ccccc1)C[C@@H]2NCC=C(C)C | 0 | -1 | -1 | · | 0 | · | · | · | ·
COc1ccc(-c2cc3ccc(OC)cc3cn2)cc1 | 21* | 9.9* | 1.1* | 1 | 4.2* | 2 | 12* | 18* | 1
Cc1ccnc(Nc2nc3ccccc3o2)n1 | 21* | 10* | 0 | 0 | 6.5* | 1 | 6.6* | 10 | 1
Cc1sc(NC(=O)c2ccc(Br)s2)c(C(N)=O)c1C | 19* | 8.8* | 1 | 3 | 3 | 1 | 12* | 18* | 1
O=C(N/N=C/c1cc(Br)cs1)c1ccc2c(c1)OCCO2 | 15* | 6.6* | -1 | · | 0 | 1 | 2 | 24* | 1
O=C(c1cc(-c2ccc(O)cc2)on1)N1CCCCCC1 | 14* | 6.8* | 0 | 5.1* | 2 | 1 | 3 | 17* | 1
Cc1ccc(C(c2c(C)nn(-c3ccccc3)c2N)c2c(C)nn(-c3ccccc3)c2N)cc1 | 3 | 0 | -1 | -1 | 0 | · | · | · | ·
Cc1ccc(Cl)c(N/C=C/C(=O)c2ccccc2)c1 | 15* | 13* | 2.9* | 3 | 3 | 2 | 16* | 26* | 1
COc1ccc(Cc2nc3ccc(C(=O)NCCSC)cc3o2)cc1 | 7 | 2 | -1 | 1 | 0 | · | · | · | ·
Cc1ccc(Nc2nc(CSc3nnc(-c4ccncc4)n3C)cs2)cc1 | 16* | 7.3* | 0 | -2 | 4 | 1 | 4 | 15* | 0
O=C1c2ccccc2-c2nc3ccccc3cc21 | 15* | 7.9* | 1.0* | 4 | 2 | 1 | 9.9* | 17* | 1
Cc1cc(C)cc(C(=O)OCCCN(C)C2CN(Cc3cn(Cc4ccccc4Cl)nn3)S(=O)(=O)C2)c1 (configuration not stated) | -1 | -2 | -2 | · | -2 | · | · | · | ·
O=C1NC(Cc2cnc[nH]2)C(=O)N2CCCC12 (configuration not stated) | 1 | -2 | -1 | · | 1 | · | · | · | ·
O=C(NC(=S)NCc1ccccc1)c1ccc(Br)o1 | 1 | 1 | -1 | 1 | 0 | · | · | · | ·
Oc1[nH]c2ccccc2c1C=Nc1ccccc1 | 21* | 8.3* | 1.6* | 13* | 3 | 1 | 8.9* | 24* | 1
O=C(Nc1ccc2c(c1)OCO2)c1ccc(Br)s1 | 25* | 13* | 1.6* | 2 | 4.3* | 2 | 15* | 22* | 1
Cc1ccc(C(=O)Nc2nc3ccc(S(C)(=O)=O)cc3s2)s1 | 7 | 4 | 0 | 1 | 2 | · | · | · | ·
